Rows were chosen to be rich in hits. Some 5.9% of all compounds tested hit in one or more screens of this group.
GLP-1R agonist: activates the human GLP-1 receptor. P43220. HEK293 GLP-1R CRE-luciferase, luminescence, 4-6 h; cells express a hypersensitive GLP-1R form. Potency, µM (series often up to 45.6 µM), hits mostly activators. actives 0.007% (n = 380,000)
GLP1R inv ag: inverse agonists of human GLP-1 receptor | P43220 | HEK293 GLP-1R CRE-luciferase, luminescence, 24 h; GLP-1R form is constitutively active | Potency, µM (series often up to 38.3 µM), usual class: inhibitors | actives 1.6% (n = 410,000) | AID 624417; further: nearly all actives have a fitted effect of over 55% in size
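Seeding at 200 cells/uL, 12 h culture, 24 hr compound treatment, then luciferase reagent and a luminescence read; cells are HEK293 stably expressing a constitutively active GLP-1R plus cAMP-responsive luciferase.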
GLP1R cytotox: cytotoxicity in counter-screen for GLP-1R inverse agonists. HEK293 cAMP-luciferase reporter cells, luminescence, 24 h. Potency, µM (titrated, usually from 38.3 µM), hits mostly inhibitors. actives 0.13% (n = 410,000);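 further: loss of luciferase light is scored as toxicity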
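Quantitative HTS format, 1536 wells, 200 cells/uL seeded. Compounds: 23 nL, 24 h, 37 °C. Detection: luciferase reagent, luminescence at 12 min RT; decreased signal taken as cytotoxic.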
RORg inh: blocks mouse ROR gamma transcriptional activity | P51450 | Drosophila S2 Gal4-RORgamma UAS-luciferase reporter, 20 h | Potency, µM (highest dose often 53.6 µM), usual class: inhibitors | actives 5.4% (n = 310,000); further: nearly all actives have a fitted effect of over 60% in size
Target sequence (P51450 whole entry, looked up, the tested form may be a part): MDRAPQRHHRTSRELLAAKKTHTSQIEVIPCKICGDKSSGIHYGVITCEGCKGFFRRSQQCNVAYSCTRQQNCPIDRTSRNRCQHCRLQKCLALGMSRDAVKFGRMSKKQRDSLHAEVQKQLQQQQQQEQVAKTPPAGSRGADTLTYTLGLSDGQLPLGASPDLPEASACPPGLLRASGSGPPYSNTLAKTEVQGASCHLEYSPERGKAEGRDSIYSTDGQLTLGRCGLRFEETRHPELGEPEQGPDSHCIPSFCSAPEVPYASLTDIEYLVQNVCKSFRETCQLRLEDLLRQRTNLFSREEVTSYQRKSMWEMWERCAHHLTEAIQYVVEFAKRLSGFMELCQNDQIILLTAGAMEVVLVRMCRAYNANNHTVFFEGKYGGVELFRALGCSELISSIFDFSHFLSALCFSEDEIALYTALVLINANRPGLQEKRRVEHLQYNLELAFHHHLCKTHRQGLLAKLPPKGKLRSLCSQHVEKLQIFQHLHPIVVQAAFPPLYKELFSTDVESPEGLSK
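Compounds are pin-transferred onto Drosophila Schneider cells expressing a copper-inducible Gal4–ROR gamma transactivation domain fusion. After 1 hr, copper sulfate is added to 700 uM final; luciferase is read 20 hr later.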
VP16 counter: inhibits Gal4-VP16 luciferase reporter, ROR gamma counter-screen. Drosophila S2 Gal4-VP16 UAS-luciferase, luminescence, 20 h. Potency, µM (highest dose often 53.6 µM), usual class: inhibitors. actives 3.5% (n = 310,000). AID 2546;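 further: Gal4-VP16 expression switched on by copper sulfate through the metallothionein promoter; nearly all actives have a fitted effect of over 50% in size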
Hits are given with their value; . = inactive; ? = inconclusive; / = no result shown; [ ] = dose if it differs, or a comment. The call rests on the fitted dose curve; in most records, active means well fitted curve in the direction sought with a large enough effect; inconclusive means small, poorly fitted or top-dose-only effect, or another doubt; inactive means no such curve, though single readings can be large; an effect the other way counts as inactive or inconclusive.

SMILES | GLP-1R agonist | GLP1R inv ag | GLP1R cytotox | RORg inh | VP16 counter
C/C(=N/NC(=O)CNC(=O)c1ccco1)c1ccco1 | . | . | . | . | .
O=C(Cn1cnc2onc(-c3ccc(F)cc3)c2c1=O)Nc1cccc(C(F)(F)F)c1 | . | ? | . | / | /
O=C(N/N=C/c1cccnc1)c1ccc(Cn2cc([N+](=O)[O-])cn2)o1 | . | . | . | . | .
Cc1ccc(Cc2cnc(N3C(=N)SC(C)C3=O)s2)cc1 (stereo not given) | . | .[0.307 µM] | .[0.307 µM] | 5.01µM | 3.16µM
CCc1cc(Cn2nc(-c3ccccc3)cc2C(=O)NCc2ccccc2OC)on1 | . | 11µM | . | / | /
O=C(c1cccs1)N(CCN1CCCCC1)CC1CCCN(C2CCCC2)C1 (stereo not given) | . | ? | ? | . | .
Cc1ccccc1-n1sc2cc(F)ccc2c1=O | . | ? | 4.5µM | 3.2µM | 2.8µM
Cc1ccc2cccc(NC(=S)NC(=O)c3ccnn3C)c2n1 | . | ? | ? | ? | ?
CCNC(=S)N/N=C/c1cn(Cc2ccc(F)cc2)c2ccccc12 | . | ? | . | 1.1µM | 1.8µM
Cc1ccc(C)c(NC(=S)NCc2ccc3[nH]c4c(c3c2)CCCC4)c1 | . | ? | ? | 2µM | 6.3µM
Cc1sc(NC(=S)NC(=O)c2ccccc2)c(C#N)c1C | . | . | . | / | /
O=C(Cc1csc(Nc2nc(=S)[nH]c3ccccc23)n1)N1CCN(c2cccc(C(F)(F)F)c2)CC1 | . | . | . | 0.63µM | 7.1µM
CC(=O)c1c(O)cc(O)c(C(C)=O)c1O | . | ? | ? | ? | 10µM
CCCCN(CCCC)C(=S)NC(=O)C(C)(C)C | . | ? | . | 3.2µM | 6.3µM
CCOC(=O)c1cnc(SCC(=O)c2ccc(C)cc2)nc1N | . | . | . | . | .
CC(C)C[C@H](NC(=O)c1nc[nH]c1C(=O)NC1CCNCC1)C(=O)OCc1ccccc1 | . | . | . | / | /
FC(F)(F)c1cccc(Cc2noc(CN3CCCCC3c3ccccn3)n2)c1 (stereo not given) | . | ? | . | 22.4µM | .
Cc1cccc(-n2cc(-c3ccc([N+](=O)[O-])cc3)[nH]c2=S)c1 | . | . | . | 7.08µM | 3.98µM
O=C(Nc1ccc(Br)cc1)c1cccc(S(=O)(=O)Nc2ccc(Br)cc2)c1 | / | / | / | ? | 7.9µM
O=C(NCCNC(=O)c1ccco1)c1ccco1 | . | . | . | 16µM | .
S=c1[nH]nc(-c2ccc(Cl)cc2)n1CCCN1CCOCC1 | . | . | . | 10µM | .
Cc1cccc(NC(=S)N(CCCN2CCOCC2)Cc2ccccn2)c1 | . | . | . | . | .
CC(C)CC(=O)NC(=S)Nc1cccc2nsnc12 | . | ? | . | 7.94µM | .
COC(=O)C/C=C\[C@@H](C)[C@@H](/C=N\OC[C@@H]1O[C@H](c2ccccc2)C=C[C@@H]1Oc1ccc(OC)cc1)NS(=O)(=O)c1ccc(C)cc1 | / | / | / | .[10 µM] | .[10 µM]
S=c1nc(-c2ccccc2)n(CCCN2CCOCC2)c2c1CCCC2 | . | . | . | ? | .
SMILES | GLP-1R agonist | GLP1R inv ag | GLP1R cytotox | RORg inh | VP16 counter
Cc1cc(C(C)(C)C)ccc1OCCOCCN1CCCC1 | . | 13µM | . | . | .
N=c1scc(-c2ccccc2)n1/N=C/c1ccco1 | . | . | . | . | .
CC(=O)Nc1ccc(NC(=O)c2cc([N+](=O)[O-])cc([N+](=O)[O-])c2)cc1 | . | . | . | . | .
COc1cc(NS(=O)(=O)c2ccc(NC(=S)NC(=O)/C=C/c3ccco3)cc2)ncn1 | . | . | . | . | .
CCNC(=S)NNC(=O)c1cc(-c2cccc(OCC)c2)nc2ccccc12 | . | . | . | 13µM | ?
CCCCC(=O)NC(=S)NNC(=O)c1ccc(Cl)cc1Cl | . | .[0.307 µM] | .[0.307 µM] | 11µM | .
Cc1cc(Br)ccc1NC(=O)c1ccc(NS(=O)(=O)c2c(C)noc2C)cc1 | . | ? | . | / | /
Cc1onc(-c2ccccc2Cl)c1C(=O)Nc1ccc(F)c(F)c1 | . | . | . | . | .
COc1ccc(C2c3[nH]c4ccccc4c3CCN2C(=O)CCC2CCCC2)cc1 (stereo not given) | / | ? | . | / | /
O=C(NNc1ccccc1[N+](=O)[O-])Nc1ccc(Cl)c(Cl)c1 | . | ? | . | ? | .
